Our source for the growth values is PubChem BioAssay (NCI).

This is part of a sample that, as a whole, favours compounds with a hit. Of some 83,000 tested, about 20% had one in any assay.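 Treatment: one concentration, 48 hours, 96-well format. Scoring: percent growth, with anything below 10 considered active.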 Calls of active or inactive are those of the source.

In this test the test system is T-47D breast. As to the kind of experiment: NCI-60 one-dose screen, 48 h (100 = growth as untreated, 0 = no growth, -100 = all killed). The conditions noted are these: 10 µM unless noted. Here is the method: Growth inhibition of the T-47D human tumor cell line is measured as a screen for anti-cancer activity. Cells are grown in 96 well plates and exposed to the test compound for 48 hours. Compounds are tested at a single concentration, which is 10^-5 M for most compounds. The reported endpoint is percent growth (GI% or GIPRCNT), where numbers from 0 - 100% represent growth inhibition, and numbers from -100% - 0 represent cell death. For example, a value of 40 represents 60% growth inhibition. A value of 0 means no net growth occurred over the course of the experiment. A value of -40 indicates 40% of cells at the beginning of the experiment died by the end of the experiment. A value of -100 means all cells are dead at the end of the experiment.
NCI-60 Human Tumor Cell Lines Screen was performed using the standard one-dose NCI protocol, which is described in more detail at https://dtp.cancer.gov/discovery_development/nci-60/default.htm.
Compounds with GIPRCNT values below 10 were considered active. Activity score was based on GIPRCNT using the following formula: […]
Score is 0 for GIPRCNT values of 100 or above, 50 for GIPRCNT values of 0, and 100 for GIPRCNT values of -100.
On to `CCn1c2ccccc2c2cc(C(=O)c3cccc4c3CCCN4)ccc21`, for which the growth is 104% (inactive).
Turning to `O=C1C(N2CC2)=C(N2CC2)C(=O)C(N2CC2)=C1N1CC1`, the growth was 30.5% (inactive).
Next, `CC1(C)N=C(N)N=C(N)N1c1ccc(OCCCNC(=O)Nc2ccc(S(=O)(=O)F)cc2)c(Cl)c1`: 52.4% (inactive); `COc1ccc2c(c1)c(-c1nc(-c3c[nH]c4ncccc34)cs1)cn2CCN1CCOCC1`: -1.96% (active); `CC1=C(O)[C@@](C)(CCCCC[C@H](C)CCCCc2ccc(O)cc2)OOC1=O`: 89% (inactive).
`O=[N+]([O-])c1cc(I)cc([N+](=O)[O-])c1`: the growth was 95.8% (inactive).
Next, `CNCc1cccnc1`: 98.4% (inactive).
Next, `COc1cc(/C=C\c2cc(OC)c(OC)c(OC)c2)cc(NS(=O)(=O)c2cccc(Cl)c2)c1OC`: 93.1% (inactive); `ClCCN(CCCl)c1ccc(/C=N/Nc2ncnc3nc[nH]c23)cc1`: 59.8% (inactive).
Consider `C[C@@H]1C[C@@]2(C)[C@@H](CC[C@@H]3[C@@H]2CC[C@]2(C)C(=O)CC[C@@H]32)CC1=O`, for which the growth is 98.9% (inactive).
On to `CC(=O)Oc1ccccc1C(=O)NCCC[Se]C#N`, for which the growth is 83.3% (inactive).
Next, `CN1C(=O)C23CC4(C56CC78SSC(CO)(C(=O)N7C5Nc5ccccc56)N(C)C8=O)c5ccccc5NC4N2C(=O)C1(CO)SS3` (stereo not given): -92.4% (active).
As to `O=C1C2C(C(=O)[N]1[Hg][c]1cccs1)C1(Cl)C(Cl)=C(Cl)C2(Cl)C1(Cl)Cl` (stereo not given), the growth is -78.5% (active).
Under `CCOC(=O)CCN(C)C1=Nc2ccc(Cl)cc2C(c2ccccc2)=[N+]([O-])C1` stands 101% (inactive).
Under `O=C(CC1(O)C(=O)N(Cc2ccccc2)c2ccc(Br)cc21)c1ccc(C(=O)NCC2CCC3(CC2)OOC2(CCCCC2)OO3)cc1` (stereo not given) stands -29.2% (active); under `COC(=O)[C@@H](NC(=O)c1cn(CCC2CCCCC2)c2ccccc12)C(C)(C)C`, 61.9% (inactive).
In the case of `C/C1=C/C(=O)O[C@@H]2C[C@@H](CC[C@H](C)/C=C\C=C\CC1)O[C@@](O)([C@@H]1CSC(=O)N1CO)C2`, the growth was 56.8% (inactive).
Next, `COc1cc(C=Nc2cccc(C(=O)O)c2)ccc1N(CCCl)CCCl`: 96.3% (inactive); `C=CC[PH+](c1ccccc1)c1ccccc1.C=CC[PH+](c1ccccc1)c1ccccc1.[Cl][Pt][Cl]`: 0.0943% (active); `O=P(Oc1ccc(Cl)cc1)(N1CC1)N1CC1`: 106% (inactive).
Next, `CC(=O)OC1CCC2C3CCC4=C/C(=N/OC(=O)c5ccc(N(CCCl)CCCl)cc5)CCC4(C)C3CC(C)C12` (stereo not given): 43.8% (inactive); `O=P(N1CC1)(N1CC1)N1CCc2ccccc21`: 111% (inactive).
Next, `COC(=O)CCC1=C(C)c2cc3[n-]c(cc4nc(cc5[n-]c(cc1n2)c(CCC(=O)OC)c5C)C=C4C)cc3C.[Cd+2]`: 42.7% (inactive); `COC(=O)[C@@H](C)C[C@H](Cc1ccccc1)NC(=O)c1nc([C@@H](C[C@H](C(C)C)N(C)C(=O)[C@@H](NC(=O)[C@H]2CCCN2C)C(C)C)OC(C)=O)sc1C`: 43.2% (inactive); `CCCCCCC(=O)NC1=C(N2CC2)C(=O)C(NC(=O)CCCCCC)=C(N2CC2)C1=O`: 11.4% (inactive).
Consider `NC(=O)c1c(Br)n(C2OC(CO)C(O)C2O)c2ncnc(N)c12` (stereo not given), for which the growth is -14.7% (active).
Under `COC(=O)[C@@H](C)C[C@H](Cc1ccc(F)cc1)NC(=O)c1csc([C@@H](C[C@H](C(C)C)N(C)C(=O)[C@@H](NC(=O)[C@H]2CCCCN2C)C(C)C)OC(C)=O)n1` stands 77.3% (inactive).
Take `O=C(CCCC1CCCCC1)OCC(Cl)(Cl)Cl`: the growth is 101% (inactive).
Turning to `CC1=C([Te]c2ccc(O)cc2)C(=O)c2ccccc2C1=O`, the growth is -67.3% (active).
Next, `C/C(=C\c1cc(C(F)(F)F)nn1CCNC(=O)OC(C)(C)C)[C@@H]1C[C@@H]2O[C@]2(C)CCC[C@H](C)[C@H](O)[C@@H](C)C(=O)C(C)(C)[C@@H](O)CC(=O)O1`: 57.8% (inactive); `CCCCCCCC(=O)OCC(=O)[C@]1(O)Cc2c(O)c3c(c(O)c2[C@@H](OC2CC(N)C(O)C(C)O2)C1)C(=O)c1c(OC)cccc1C3=O` (stereo not given in full): -69.2% (active); `CCC1(C(C)C)C(=O)NC(=S)NC1=O`: 106% (inactive).
With `COc1ccc(-n2c(C)nc3cc(OC)c(OC)cc3c2=O)cc1OC`, the growth is 91.4% (inactive).
Under `CC[C@H](C)[C@H](NC(=O)C12C3C4C1C1C2C3C41NC)C(=O)N(C)[C@H](C[C@@H](OC(C)=O)c1nc(C(=O)N[C@@H](Cc2ccccc2)C[C@H](C)C(=O)OC)cs1)C(C)C` (stereo not given in full) stands 40.5% (inactive).
Under `CC12CC(=O)C3(SC#N)C(CCC4=CC(=O)CCC43C)C1CCC2=O` (stereo not given) stands 32.8% (inactive); under `O=[N+]([O-])c1cc([N+](=O)[O-])c(Cl)cc1Cl`, -35.3% (active).
Under `CCC(C)(C)[C@H](NC(=O)[C@H]1CCCCN1C)C(=O)N(C)[C@H](C[C@@H](OC(C)=O)c1nc(C(=O)N[C@@H](Cc2ccccc2)C[C@H](C)C(=O)O)cs1)C(C)C` stands 76.7% (inactive); under `CCCCCCCCCCCCCC[P+](CCCCCC)(CCCCCC)CCCCCC`, -14.8% (active).
As to `CC[C@H](C)[C@@H]([C@@H](CC(=O)N1CCC[C@H]1[C@H](OC)[C@@H](C)C(=O)N[C@H](C)[C@@H](O)c1ccccc1)OC)N(C)C(=O)[C@@H](NC(=O)[C@@H](NC)C(C)C)C(C)C`, the growth is 87.3% (inactive).
As to `CC(=O)OC1C(OC/C2=C/C3[C@@H](C(C)C)CC=C(C)[C@@H]3CC(OC(=O)/C=C/c3cn(C)cn3)[C@]3(C)C=C[C@@]2(O)O3)OCC(O)C1O` (stereo not given in full), the growth is 23% (inactive).
